We go through 22 compounds from the supplement of paper PMC6135742.

The structures appear in SMILES notation. Several values for one entry are separate records, joined by “and”; a condition that tells them apart may be missing. Equal entries are not always repeated. Structures can show the parent of a compound that is named as a salt. Whole data set: some 2,600 compounds, median “total cell number (DAPI+ nuclei) relative to DMSO vehicle control” near -1.4, cut for the lowest 2% near -23. For the sample, the lowest values were picked, then their nearest neighbours and some compounds at random.

This experiment concerns jimpy (Plp1 jimpy) mouse iPSC-derived oligodendrocyte progenitor cells. Kind of experiment: total cell number (DAPI+ nuclei) relative to DMSO vehicle control (SDs above negative control mean); higher = more surviving cells. The settings on record: 10 µM; 3 days. The protocol:
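Primary phenotypic screen of >3,000 bioactive compounds (Selleck L1700 and Sigma LO1280 libraries) at a single dose of 10 µM. Compounds were added to jimpy (Plp1 mutant) mouse iPSC-derived OPCs at the start of thyroid hormone-induced oligodendrocyte differentiation, one well per compound in 384-well plates. After 3 days cells were stained for MBP, Sox10 and DAPI and imaged with an Operetta system. MBP+ oligodendrocyte number and total cell number were expressed as the number of SDs above the mean of the DMSO negative control on the same plate (n=16 control wells per plate). Hits were defined as >=4 SD for oligodendrocytes and >=2 SD for total cells.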
In turn, `CC(C)(C)C(=O)Oc1ccc(S(=O)(=O)Nc2ccccc2C(=O)NCC(=O)O)cc1` [Sivelestat sodium salt hydrate] yielded a total cell number of 0.0346.

Compound `OCCN1CCN(CC/C=C2/c3ccccc3Sc3ccc(C(F)(F)F)cc32)CC1` [cis-(Z)-Flupenthixol dihydrochloride] registered a total cell number of -7.96. In the case of `O=C(CCCCCN1C(=O)c2cccc3cccc(c23)C1=O)NO` [Scriptaid], the total cell number is -6.21. With `CN(C)CCN1C(=O)c2cccc3cc(N)cc(c23)C1=O` [Amonafide], the total cell number is -24. To `CC(NC(=O)c1ccccc1/N=C/c1c(O)ccc2ccccc12)c1ccccc1` (configuration not stated) [Sirtinol] belongs -0.73. Take `CCC(=O)O[C@]1(C(=O)CCl)[C@@H](C)C[C@H]2[C@@H]3C[C@H](F)C4=CC(=O)C=C[C@]4(C)[C@@]3(F)[C@@H](O)C[C@@]21C` [Halobetasol Propionate]: the total cell number was 10.4.

`O=C(O)CC[C@H]1CC[C@@](c2cc(F)ccc2F)(S(=O)(=O)c2ccc(Cl)cc2)CC1` displayed a total cell number of 0.0291.

Compound `CC(C)(C)c1cnc(CSc2cnc(NC(=O)C3CCNCC3)s2)o1` registered a total cell number of -22.9.

In turn, `Nc1ncnc2c1nc(Br)n2C1OC2COP(=O)(O)O[C@@H]2C1O` (some centres not stated) [8-Bromo-cAMP sodium] displayed a total cell number of -0.722. To `CC(C)[C@H]1C(=O)N[C@@H](CCCNC(=N)N)C(=O)NCC(=O)N[C@@H](CC(=O)O)C(=O)N[C@H](Cc2ccccc2)C(=O)N1C` [Cilengitide] belongs 1.19; to `COc1cc(Nc2c(C#N)cnc3cc(OCCCN4CCN(C)CC4)c(OC)cc23)c(Cl)cc1Cl` [Bosutinib (SKI-606)], -26.4. With `COc1cc(C(=O)OCCCN2CCCN(CCCOC(=O)c3cc(OC)c(OC)c(OC)c3)CC2)cc(OC)c1OC` [Dilazep hydrochloride], the total cell number is -5.8. To `COc1cc(Nc2c(C#N)cnc3cc(OCCCN4CCN(C)CC4)c(OC)cc23)c(Cl)cc1Cl` [Bosutinib] belongs -10.5.

Take `COc1cc2nc(N3CCCN(C)CC3)nc(NC3CCN(Cc4ccccc4)CC3)c2cc1OC`: the total cell number was -10.1 and -15.2. The value for `COc1cc2/c(=N/c3ccc(Br)cc3F)nc[nH]c2cc1OCC1CCN(C)CC1` [Vandetanib (ZD6474)] was -26.7; that for `COc1ccc(C[C@H](NC(=O)[C@H](C)NC(=O)CN2CCOCC2)C(=O)N[C@@H](Cc2ccccc2)C(=O)[C@@]2(C)CO2)cc1` was -12.1. As to `CC(C)(N)c1ncc(-c2ccc(OC(F)(F)F)cc2)[nH]1`, the total cell number was -3.28. The compound `Oc1cccc(-c2nc(N3CCOCC3)c3oc4ncccc4c3n2)c1` came in with a total cell number of -21. The value for `N#CC(C#N)=C(N)/C(C#N)=C/c1cc(O)c(O)c(O)c1` [Tyrphostin 51] was -1.44; that for `Fc1cc(-c2cccc3ncc(-c4cnn(C5CCNCC5)c4)nc23)cc(F)c1CN1CCOCC1` was -12.4.

In turn, `C[C@@H](Oc1cc(-c2cnn(C3CCNCC3)c2)cnc1N)c1c(Cl)ccc(F)c1Cl` registered a total cell number of -27.1. With `C[C@H](Oc1cc(-c2cnn(C3CCNCC3)c2)cnc1N)c1c(Cl)ccc(F)c1Cl` [(S)-crizotinib], the total cell number is -15.7.
